From PubChem BioAssay AID504847 (National Center for Advancing Translational Sciences (NCATS), 2011)
Where “and” joins values, the source holds several entries; their conditions need not be identical. Equal entries are not always repeated. About 3,700 (0.93%) of roughly 400,000 compounds were called active. Not shown: some 3% with an inconclusive outcome. The call rests on the fitted dose curve; in most records, active means well fitted inhibition curve with a large enough effect; inconclusive means small, poorly fitted or top-dose-only effect, or another doubt; inactive means no such curve, though single readings can be large or run the other way. The entries come from a sample that favours actives as a whole.

molecular target: Vitamin D3 receptor (Homo sapiens) (UniProt P11473); assay: Inhibitors of the vitamin D receptor (VDR): qHTS; conditions: VDR-SRC2-3 peptide fluorescence polarization, 2 h; max response, negative = inhibition: active compounds read low
How it was run: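 Fluorescence polarization assay measuring small-molecule disruption of VDR binding to the coregulator peptide SRC2-3. Compounds were pin-transferred (23 nl) into the reagent mix and incubated 2 h at room temperature before reading.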
On the % scale 0 is the no-effect control and ±100 the full control effect; potency means the concentration at half of the fitted maximal effect.

Vitamin D3 receptor (Homo sapiens), sequence (P11473 whole entry, looked up): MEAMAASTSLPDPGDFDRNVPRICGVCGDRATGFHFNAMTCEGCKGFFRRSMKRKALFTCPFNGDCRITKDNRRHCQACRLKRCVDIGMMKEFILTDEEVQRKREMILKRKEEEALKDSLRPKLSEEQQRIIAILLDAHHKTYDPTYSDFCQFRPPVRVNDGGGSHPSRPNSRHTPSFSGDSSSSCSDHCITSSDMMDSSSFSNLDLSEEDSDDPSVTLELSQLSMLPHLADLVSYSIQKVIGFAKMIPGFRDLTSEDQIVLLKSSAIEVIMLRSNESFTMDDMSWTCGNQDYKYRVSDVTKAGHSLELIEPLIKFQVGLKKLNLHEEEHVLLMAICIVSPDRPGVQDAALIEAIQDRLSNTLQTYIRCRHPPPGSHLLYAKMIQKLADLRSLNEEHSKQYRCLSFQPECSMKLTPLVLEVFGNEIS

Max response, negative = inhibition, inactive:
Cn1cccc1/C=C1\SC(=S)N(NC(=O)c2ccc(Cl)cc2)C1=O -22.2%
COc1ccccc1OCCC(=O)OCC(=O)NCc1ccccc1 -14.2%
O=C(CN1CCC(O)(c2ccccc2)CC1)Nc1ccc2c(c1)OCCO2 0.904%
O=C(Nc1ccccc1N1CCCC1)c1ccc2ccccc2c1 -2.28%
COc1cc(C(=O)N(Cc2ccc(C(C)C)cc2)C2CCS(=O)(=O)C2)cc(OC)c1OC (stereo not given) -4.09%
Cc1cccc(N2CCN(C(=O)c3oc(=O)c4ccccc4c3-c3ccccc3)CC2)c1C -3.42%
Cc1ccccc1NC(=O)Cn1cc(C(=O)C2CC2)c2ccccc21 8.49%
CSc1sc(C(=O)NC(=O)NCc2cccnc2)c(C)c1-c1ccon1 1.93%
C[C@@H]1C[C@H]2[C@@H]3C[C@H](F)C4=CC(=O)C=C[C@@]4(C)[C@]3(F)[C@H](O)C[C@]2(C)[C@@]1(O)C(=O)CO -2.08%
CCOc1ccc(NC(=O)Cn2c(C)ccc(C#N)c2=O)cc1 -0.0869%
CC1CC(C)CN(c2oc(-c3ccc(OCc4ccc(Cl)cc4)cc3)nc2C#N)C1 (stereo not given) -6.19%
O=C(CN1CCSc2ccccc21)N1CCN(c2ccccc2)CC1 16.3%
CC1CCN(c2nc3ccc(C(=O)N4CCN(c5ccccc5)CC4)cc3s2)CC1 19.1%
CC(=O)OCC(=O)[C@@]1(O)CCC2C3CCC4=CC(=O)CC[C@]4(C)C3C(=O)C[C@]21C (stereo not given in full) -10.5%
CCc1ccc(NC(=O)CN2CCSc3ccc(S(=O)(=O)N4CCCC4)cc32)cc1 9.86%
Cc1ccc(OC(=O)CCC(=O)Nc2ccc(Br)cc2)cc1 4.03%
CO/N=C(\C(=O)N[C@@H]1C(=O)N2C(C(=O)O)=C(COC(C)=O)CS[C@H]12)c1csc(N)n1 (stereo in doubt) -16.4% and -7.75% and -25.8%
CCC(=O)N1CCc2cc(Br)cc(S(=O)(=O)CCC(=O)NCc3ccccc3OC)c21 -6.5%
CCOC(=O)C1CCCN(C(=O)CN(c2ccc(OC)cc2)S(=O)(=O)c2c(C)noc2C)C1 (stereo not given) -22.5%
CCOC(=O)c1c(NC(=O)c2ccc(S(=O)(=O)N3CCCC(C)C3)cc2)sc2c1CCN(C(C)C)C2 (stereo not given) 21.6%
C#CCOc1ccc(C2CC(=O)Nc3c2c(C)nn3-c2nc(C)cc(C)n2)cc1 (stereo not given) 10.7%
COc1ccc(C(=O)c2oc3ccc(Br)cc3c2NC(C)=O)cc1 -3.63%
CSc1ccccc1C(=O)NCc1ccccc1 10.4%
Cc1ccc(-c2cc(-c3coc4ccccc4c3=O)c3c(n2)-c2cc(Cl)ccc2OC3)cc1 2.47%
COc1ccc(NC(=O)Cn2c(=O)n(CCC(C)C)c(=O)c3cccnc32)cc1Cl 11.2%
O=C(NNC(=O)c1ccccc1O)c1ccccc1O 10.5%
O=C(c1csnn1)N1CCC2(CC1)CN(c1ncccn1)C2 -1.15%
Cc1cc(C)nc(NC(=O)/C=C/c2ccc(Cl)cc2)n1 -4.04%
Cc1cccc(NC(=O)Cn2nc(-c3ccc(Cl)cc3)c3ccccc3c2=O)c1 4.43%
CCCCc1nnc(NC(=O)CSc2nc(C)cc(=O)[nH]2)s1 -6.96%
CC(Sc1nc(-c2ccccc2)cc(C(F)(F)F)n1)C(=O)Nc1ccc2c(c1)OCO2 (stereo not given) -18.9%
Cc1ccc(C(=O)NC(=S)NCc2cccnc2)cc1 -6.42%
Cc1nn(CC(=O)N2CCN(c3cccc(C(F)(F)F)c3)CC2)c(=O)c2cc3sccc3n12 -6.46%
COc1ccc(NC(=O)c2ccco2)cc1NC(=O)COc1ccc(C)c(C)c1 5.81%
CC(C)NC(=O)N1CC[C@@]2(CCCN(C(=O)c3ccco3)C2)C1 -6.63%
COc1ccc(NC(=O)c2cc3cc(C)ccc3n2C)cc1 8.19%
O=[N+]([O-])c1ccccc1S(=O)(=O)Nc1cccc2cccnc12 0.987% and -18.8%
Cc1ccc(NC(=S)NCCc2ccc(Cl)cc2)c(C)c1 2.39%
CCc1nnc(NC(=O)C2CCN(C(=O)c3ccccc3C)CC2)s1 0.925%
O=C(CSc1nnc(CNC(=O)c2ccccc2)n1-c1ccc(F)cc1)Nc1ccccc1F 2.71%
O=C(NNC(=O)c1ccc2ccccc2c1)c1ccc(Cl)cc1 18.2%
CCOc1ccc(CNC(=O)c2cc(=O)[nH]c3ccc(S(=O)(=O)N4CCCCC4)cc23)cc1 6.6%
N#CC1=C(N)Oc2n[nH]c(CSc3ccccc3)c2C12C(=O)Nc1ccccc12 (stereo not given) 12%

Potency, active:
CCCCN1C(=O)/C(=C(/C#N)C(N)=O)c2ccccc21 50.1 µM
O=C(O)C(c1ccccc1)N1C(=O)/C(=C\c2ccc(-c3cccc(Cl)c3)o2)SC1=S (stereo not given) 79.4 µM
COc1ccc(-c2cc(C(=O)NC(Cc3c[nH]c4ccccc34)C(=O)O)c(C)o2)cc1OC (stereo not given) 44.7 µM
CC(C)(C)c1nnc(NC(=O)C2c3ccccc3Oc3ccccc32)s1 35.5 µM
N#Cc1c(-c2ccccc2)nc(SCc2cccc(C(F)(F)F)c2)[nH]c1=O 79.4 µM
CC(C)n1cnc2c(NCc3ccccc3)cc(OCC3CCN(C)CC3)cc21 50.1 µM
O=C(/C=C/c1ccccc1)c1ccccc1O 17.8 µM
Cc1ccc(Cn2c(C)nc3c(c2=O)c2nc4ccccc4nc2n3Cc2ccco2)cc1 56.2 µM
Cn1c(=O)[nH]c(=O)c2c1[nH]c(=S)n2Cc1ccccc1 89.1 µM
O=C(O)c1ccccc1CSc1nc2ccccc2s1 89.1 µM
Cc1ccc(C)c(NC(=S)NNC(=S)Nc2ccc(C(C)C)cc2)c1 35.5 µM
O=[N+]([O-])c1c(NCCO)cc(Sc2nc3ccccc3s2)c2nonc12 14.1 µM
